SMILES strings stand for the structures. Unmarked numbers belong to inactive results. Results filed as inconclusive are left out. Calls of active or inactive are those of the source. Unless noted, calls follow the shape of the dose curve; as a rule, active = well fitted curve in the direction sought with a large enough effect; inconclusive = small, poorly fitted or top-dose-only effect, or another doubt; inactive = no such curve, though single readings can be large; an effect the other way counts as inactive or inconclusive.

Assay [1] concerns the target T1, Hexokinase-4 (Homo sapiens) + Glucokinase regulatory protein (Homo sapiens) (UniProt P35557+Q14397). Put plainly: qHTS assay for inhibitors of recombinant human GCK-GKRP interaction: Diaphorase-coupled assay (AID 743205). Also: potency is read from the fitted curve at half-maximal effect. Summed up: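 Resorufin fluorescence (525/590 nm), read each minute over 30 min, reports GCK activity coupled via G6PDH and diaphorase. Reaction: 10 nM GST-GCK, 10 nM FLAG-GKRP, 5 mM glucose, 0.4 mM ATP, 0.15 mM NADP+, 0.1 mM resazurin.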

Assay [2] deals with T1, Hexokinase-4 (Homo sapiens) + Glucokinase regulatory protein (Homo sapiens). Put plainly: qHTS assay for inhibitors of recombinant human GCK-GKRP interaction: ADP-Glo assay (AID 743206). Also: potency is read from the fitted curve at half-maximal effect. Summed up: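 Pin-transferred compounds meet a 15 nM GST-GCK/15 nM FLAG-GKRP/2 uM S6P mix (dispense concentrations). ATP is then added to 0.4 mM final with 5 mM glucose, and the reaction runs 60 min at room temperature. ADP is quantified luminescently.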
(In general: qHTS replaces the single test concentration by a dilution series.)

Assay [3] has the same target. In words: qHTS assay for inhibitors of recombinant human GCK-GKRP interaction: HTRF assay (AID 743207). Also: potency is read from the fitted curve at half-maximal effect. Summed up:
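HTRF read-out (ex 320 nm; 615/665 nm emission) after 60 min RT equilibration of 5 nM GST-GCK, 5 nM FLAG-GKRP, 2 uM S6P, compound and anti-FLAG/anti-GST detection antibodies; signal normalized between DMSO wells with and without GCK.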

Assay [4] can be described thus: qHTS Assay for Identifying Gametocytocidal Compounds (AID 743244).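 Also: % is scaled to controls: 0 for no effect and ±100 for the full control effect; actives lower the fluorescent signal which means gametocytes are killed.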 As to conditions: P. falciparum 3D7 stage III-V gametocytes, alamarBlue, 72 h; max response: stronger effect = lower value. Summed up: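 Viability read-out was resazurin reduction (alamarBlue, 24 h) measured at Ex 525/Em 598 nm. Beforehand, late-stage (III-V) 3D7 P. falciparum gametocytes at 20,000 cells/well were incubated with compound 72 h at 37C under 5% CO2.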

Assay [5] can be described thus: qHTS assay for measurement of the activity of small molecule inhibitors on Zika virus induced Caspase-3 activity in human iPSC derived neural progenitor cells (hNPCs) (AID 1224857). Also: % of control where 0% means no effect; nearly all actives have a fitted effect of over 65% in size. Summed up: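 Percent inhibition of virus-induced caspase-3/7 luminescence (Caspase-Glo), scaled between uninfected cells and Zika-infected cells. hNPCs received compound 1 hr before ZIKV at 2 FFU/cell, with 6 hours infection at 37 C.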

The nature of assay [6]: qHTS assay for measurement of the activity of small molecule inhibitors on Zika virus induced Caspase-3 activity in human astrocytoma cells (AID 1224859).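 Also: plate controls were ZIKV-infected untreated cells for no effect and uninfected cells for full effect.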 Summed up:
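Luminescent caspase-3/7 read-out (30 min reagent, room temperature) in human SNB-19 cells infected 6 h with ZIKV (2 FFU/cell) after 1 h compound pre-incubation; Data were normalised to uninfected and infected wells.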

The nature of assay [7]: Natriuretic polypeptide receptor (hNpr1) antagonism - Pilot counterscreen GloSensor control cell line (AID 1347045; calls by dose curve; also: series mostly up to about 38 µM; % is scaled to controls: 0 for no effect and ±100 for the full control effect). Summed up: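 HEK293 cGMP-sensor cells; 2% GloSensor reagent 2 h RT; LOPAC compounds in 1:5 titrations 30-50 min; 50 uM SNP 20 min; luminescence pre-read and post-read.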
(Counterscreens check selectivity or assay interference.)

Assay [8] concerns the target Atrial natriuretic peptide receptor 1 (Homo sapiens) (UniProt P16066). In words: Natriuretic polypeptide receptor (hNpr1) antagonism - Pilot screen (AID 1347049; calls by dose curve;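 also: HEK293 cells with hNpr1 and GloSensor cGMP luciferase stimulated by 0.1 nM hNppA; agonist-evoked cGMP luminescence read 20 min after hNppA addition; series mostly up to about 58 µM; % is scaled to controls: 0 for no effect and ±100 for the full control effect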). Summed up:
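Receptor antagonism read as cGMP-dependent luminescence in hNpr1/pGS-40F HEK293 cells: pre-read after 30 min compound exposure, post-read 20 min after hNppA agonist at 0.1 nM final, all at room temperature, protected from light; A-71915 titration as control.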

Assay [9] has as its target Atrial natriuretic peptide receptor 2 (Homo sapiens) (UniProt P20594). In words: Natriuretic polypeptide receptor (hNpr2) antagonism - Pilot subtype selectivity assay (AID 1347050; calls by dose curve; also: % is scaled to controls: 0 for no effect and ±100 for the full control effect). Summed up:
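Antagonist mode: compounds (LOPAC1280, seven 1:5 dilutions) added 30 min before 1 nM hNppC stimulation of hNpr2-HEK293 cGMP-sensor cells; luminescence read before and 20 min after agonist at ambient temperature.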

Atrial natriuretic peptide receptor 1 (Homo sapiens), sequence (P16066 whole entry, looked up): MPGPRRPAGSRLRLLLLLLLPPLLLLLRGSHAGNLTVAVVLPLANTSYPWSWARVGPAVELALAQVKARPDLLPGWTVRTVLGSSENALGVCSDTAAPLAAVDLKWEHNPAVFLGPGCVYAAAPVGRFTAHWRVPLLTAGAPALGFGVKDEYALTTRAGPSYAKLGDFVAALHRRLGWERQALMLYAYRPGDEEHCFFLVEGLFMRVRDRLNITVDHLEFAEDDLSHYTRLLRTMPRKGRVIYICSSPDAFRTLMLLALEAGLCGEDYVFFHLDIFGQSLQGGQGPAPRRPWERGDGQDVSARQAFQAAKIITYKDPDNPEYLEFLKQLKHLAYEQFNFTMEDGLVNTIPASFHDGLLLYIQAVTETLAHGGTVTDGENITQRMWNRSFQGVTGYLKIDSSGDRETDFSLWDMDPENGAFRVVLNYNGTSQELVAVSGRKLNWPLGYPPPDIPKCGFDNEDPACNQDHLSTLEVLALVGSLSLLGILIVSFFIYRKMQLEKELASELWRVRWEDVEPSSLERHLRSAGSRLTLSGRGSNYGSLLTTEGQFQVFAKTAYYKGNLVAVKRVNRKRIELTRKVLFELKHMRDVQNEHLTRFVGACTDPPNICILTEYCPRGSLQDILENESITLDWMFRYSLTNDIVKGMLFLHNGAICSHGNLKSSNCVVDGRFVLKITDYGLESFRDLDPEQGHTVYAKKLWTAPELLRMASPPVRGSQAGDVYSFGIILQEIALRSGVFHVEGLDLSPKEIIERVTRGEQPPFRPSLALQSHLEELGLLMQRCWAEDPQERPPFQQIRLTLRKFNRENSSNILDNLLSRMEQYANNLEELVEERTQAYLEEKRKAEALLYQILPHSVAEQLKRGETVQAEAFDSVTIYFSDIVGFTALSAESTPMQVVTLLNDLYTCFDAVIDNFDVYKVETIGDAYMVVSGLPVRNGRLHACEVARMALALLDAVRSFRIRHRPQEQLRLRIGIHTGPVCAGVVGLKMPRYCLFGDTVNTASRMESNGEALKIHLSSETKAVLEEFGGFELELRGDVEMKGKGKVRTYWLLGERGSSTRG
T1 sequence (P35557 whole entry, looked up): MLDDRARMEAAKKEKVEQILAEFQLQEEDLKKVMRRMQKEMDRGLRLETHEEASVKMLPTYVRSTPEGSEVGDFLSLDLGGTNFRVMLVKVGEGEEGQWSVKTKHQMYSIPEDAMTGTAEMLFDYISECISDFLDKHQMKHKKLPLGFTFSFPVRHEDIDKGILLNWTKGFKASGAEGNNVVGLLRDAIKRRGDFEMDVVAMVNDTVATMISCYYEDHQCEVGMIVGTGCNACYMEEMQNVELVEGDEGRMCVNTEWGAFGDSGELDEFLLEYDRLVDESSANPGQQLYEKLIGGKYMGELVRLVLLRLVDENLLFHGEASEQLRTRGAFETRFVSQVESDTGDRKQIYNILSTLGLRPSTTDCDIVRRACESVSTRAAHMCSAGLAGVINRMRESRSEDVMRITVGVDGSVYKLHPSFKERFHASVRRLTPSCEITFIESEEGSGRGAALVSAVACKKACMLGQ
T1 sequence (Q14397 whole entry, looked up): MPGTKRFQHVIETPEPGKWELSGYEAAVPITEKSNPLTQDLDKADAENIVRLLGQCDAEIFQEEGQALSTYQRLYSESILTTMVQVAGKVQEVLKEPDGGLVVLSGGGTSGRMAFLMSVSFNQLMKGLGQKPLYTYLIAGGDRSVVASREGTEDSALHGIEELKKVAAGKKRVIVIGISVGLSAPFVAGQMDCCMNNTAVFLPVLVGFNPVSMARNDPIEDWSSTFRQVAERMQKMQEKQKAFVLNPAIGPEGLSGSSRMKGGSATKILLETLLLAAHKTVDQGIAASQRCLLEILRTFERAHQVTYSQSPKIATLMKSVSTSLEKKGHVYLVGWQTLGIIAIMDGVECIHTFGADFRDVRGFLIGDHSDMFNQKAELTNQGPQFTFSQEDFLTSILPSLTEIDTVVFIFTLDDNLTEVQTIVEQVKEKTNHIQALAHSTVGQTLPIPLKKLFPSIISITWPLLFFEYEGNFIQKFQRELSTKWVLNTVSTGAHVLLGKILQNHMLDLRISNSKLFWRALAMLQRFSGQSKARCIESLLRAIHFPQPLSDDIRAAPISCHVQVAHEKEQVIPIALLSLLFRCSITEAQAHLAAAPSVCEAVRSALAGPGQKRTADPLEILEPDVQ
Atrial natriuretic peptide receptor 2 (Homo sapiens), sequence (P20594 whole entry, looked up): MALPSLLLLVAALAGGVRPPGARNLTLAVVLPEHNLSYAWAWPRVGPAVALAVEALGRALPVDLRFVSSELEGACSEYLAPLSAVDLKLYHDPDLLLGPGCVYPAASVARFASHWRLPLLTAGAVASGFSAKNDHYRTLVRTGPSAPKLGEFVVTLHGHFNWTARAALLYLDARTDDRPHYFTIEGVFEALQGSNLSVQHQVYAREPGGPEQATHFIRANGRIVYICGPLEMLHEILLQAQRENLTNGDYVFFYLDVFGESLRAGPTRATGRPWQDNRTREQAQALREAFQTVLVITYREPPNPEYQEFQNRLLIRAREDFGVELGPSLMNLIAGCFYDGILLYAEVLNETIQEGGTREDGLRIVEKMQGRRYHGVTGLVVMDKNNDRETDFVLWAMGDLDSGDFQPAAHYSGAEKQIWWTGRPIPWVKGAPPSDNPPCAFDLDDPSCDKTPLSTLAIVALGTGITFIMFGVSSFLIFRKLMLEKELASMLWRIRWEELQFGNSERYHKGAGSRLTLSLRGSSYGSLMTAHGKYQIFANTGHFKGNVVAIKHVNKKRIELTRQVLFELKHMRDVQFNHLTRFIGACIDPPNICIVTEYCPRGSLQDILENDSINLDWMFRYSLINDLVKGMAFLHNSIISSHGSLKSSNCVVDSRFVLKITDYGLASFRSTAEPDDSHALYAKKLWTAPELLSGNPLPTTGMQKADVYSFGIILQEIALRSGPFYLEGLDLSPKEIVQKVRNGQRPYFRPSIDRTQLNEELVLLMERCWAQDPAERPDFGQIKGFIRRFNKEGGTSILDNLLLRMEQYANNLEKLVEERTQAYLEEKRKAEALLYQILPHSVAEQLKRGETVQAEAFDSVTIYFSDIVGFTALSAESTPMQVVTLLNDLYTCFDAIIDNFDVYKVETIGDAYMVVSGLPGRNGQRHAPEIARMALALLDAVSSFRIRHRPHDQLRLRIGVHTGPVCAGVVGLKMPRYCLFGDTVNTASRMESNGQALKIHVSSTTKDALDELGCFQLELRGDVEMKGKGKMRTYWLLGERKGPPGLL

For the compound `C=C(C)C1CC=C(C(=O)O)CC1` (stereo not given), the Potency entry in [1], in assay [2], in [3], in assay [5], in assay [6] and in assay [7] was “inactive” throughout. Besides, the Potency entry in [8] and in [9] was “inactive” each time. For the same compound, the max response in [4] is 19.6%.

Take `Cc1ccccc1/C=C/C1=NCCN1`: the Potency entry in [1], in assay [2], in [3], in assay [5], in [6] and in [7] was “inactive” in each case. The Potency entry in [8] and in assay [9] was “inactive” throughout.

On to `O=c1[nH]c2cc(Cl)ccc2c(O)c1-c1ccc(Oc2ccccc2)cc1`, for which the Potency result in assay [1], in assay [2], in [3], in assay [5], in assay [6] and in [7] was “inactive” in each case. For the same compound, the Potency result in assay [8] and in [9] was “inactive” in each case. Moreover, the max response in [4] is 17.9%.

As to `OC[C@H]1O[C@@H](n2cnc3cncnc32)[C@H](O)[C@@H]1O`, the Potency result in [1], in assay [2], in [3], in [5], in assay [6] and in assay [7] was “inactive” each time. The Potency result in [8] and in [9] was “inactive” throughout. For the same compound, the max response in assay [4] was 19.7%.

On to `Nn1nnc2ccccc21`, for which the Potency result in assay [1], in assay [2], in assay [3], in assay [5], in assay [6] and in assay [7] was “inactive” in each case. For the same compound, the Potency entry in assay [8] and in assay [9] was “inactive” in each case. Also, the max response in assay [4] was 16.9%.

Turning to `O=C(O)C1=CC(=C(c2ccc(O)c(C(=O)O)c2)c2ccc(O)c(C(=O)O)c2)C=CC1=O`, the Potency was 25.1 µM (active) in assay [1], 4.47 µM (active) in assay [2] and 2.51 µM (active) in assay [3]. Also, in assay [4], the max response was 21.2%. Moreover, the Potency result in [5], in [6], in [7], in [8] and in assay [9] was “inactive” in each case.

`O=C(O)CCC/C=C\C[C@@H]1[C@@H](/C=C/[C@H](O)C2Cc3ccccc3C2)[C@@H](F)C[C@@H]1O`: the Potency entry in assay [1], in [2], in [3], in [5], in [6] and in assay [7] was “inactive” throughout. Besides, the Potency entry in assay [8] and in assay [9] was “inactive” throughout. Moreover, the max response in assay [4] was -7.09%.

Consider `NC1(C(=O)O)CC1`, for which the Potency result in [1], in assay [2], in assay [3], in assay [5], in assay [6] and in assay [7] was “inactive” in each case. For the same compound, the Potency result in [8] and in [9] was “inactive” each time. Moreover, the max response in assay [4] is 4.84%.

Turning to `N=C(N)c1ccccc1`, the Potency result in assay [1], in assay [2], in [3], in [5], in [6] and in [7] was “inactive” in each case. Also, the Potency result in assay [8] and in [9] was “inactive” in each case. For the same compound, the max response in [4] is 17.2%.

As to `CC1=C(C(=O)O)N2C(=O)[C@@H](NC(=O)C(N)C3=CCC=CC3)[C@H]2SC1` (stereo not given in full), the Potency entry in [1], in assay [2], in assay [3], in assay [5], in [6] and in assay [7] was “inactive” in each case. Besides, the Potency result in assay [8] and in assay [9] was “inactive” throughout. The max response in assay [4] is 5.72%.

Turning to `O=C(O)C1CN(CCCP(=O)(O)O)CCN1` (stereo not given), the Potency entry in assay [1], in assay [2], in assay [3], in assay [5], in assay [6] and in [7] was “inactive” in each case. For the same compound, the Potency result in assay [8] and in [9] was “inactive” in each case. Also, in assay [4], the max response is -7.29%.

For the compound `CN1CCN(c2nc3cc(C(F)(F)F)ccc3n3cccc23)CC1`, the Potency entry in [1], in assay [2], in [3], in assay [5], in [6] and in assay [7] was “inactive” each time. Further, the Potency result in assay [8] and in assay [9] was “inactive” in each case. The max response in assay [4] is 14.6%.

In the case of `O=C(O)/C=C/c1cnc[nH]1`, the Potency result in assay [1], in [2], in [3], in assay [5], in [6] and in [7] was “inactive” each time. Besides, the Potency entry in assay [8] and in [9] was “inactive” each time. Also, in [4], the max response is 8.66%.

Turning to `CC(C)(CO)Cc1cc(C(C)(C)C)c(O)c(C(C)(C)C)c1`, the Potency entry in assay [1], in [2], in assay [3], in assay [5], in assay [6] and in [7] was “inactive” in each case. The Potency result in assay [8] and in assay [9] was “inactive” each time. The max response in assay [4] is 9.64%.

For the compound `O=C1C2C=CC=CC2=NC(=S)N1CCN1CCC(=C(c2ccc(F)cc2)c2ccc(F)cc2)CC1` (stereo not given), the Potency entry in assay [1], in assay [2], in [3], in assay [5], in assay [6] and in assay [7] was “inactive” in each case. In addition, the Potency result in [8] and in assay [9] was “inactive” in each case. The max response in assay [4] is 2.83%.

For the compound `COC(=O)C(C)(N)Cc1ccc(O)cc1` (stereo not given), the Potency result in assay [1], in [2], in assay [3], in [5], in [6] and in assay [7] was “inactive” in each case. Further, the Potency entry in [8] and in [9] was “inactive” throughout. The max response in assay [4] is 7.17%.

For the compound `CCN(CC)CCOC(=O)c1cc(Cl)c(N)cc1OC`, the Potency result in assay [1], in assay [2], in assay [3], in assay [5], in assay [6] and in assay [7] was “inactive” throughout. Moreover, the Potency entry in assay [8] and in assay [9] was “inactive” each time. In addition, the max response in [4] is 40.4%.

On to `CC1CNCCN1S(=O)(=O)c1cccc2cnccc12` (stereo not given), for which the Potency entry in assay [1], in assay [2], in [3], in assay [5], in [6] and in assay [7] was “inactive” throughout. The Potency result in assay [8] and in assay [9] was “inactive” each time. Also, in [4], the max response is 22.5%.

Take `CCc1ccc2c(-c3cccc(Cl)c3)nc(=O)n(CC)c2n1`: the Potency result in [1], in assay [2], in [3], in assay [5], in assay [6] and in assay [7] was “inactive” each time. The Potency result in assay [8] and in assay [9] was “inactive” each time. Moreover, in [4], the max response was 15.8%.

For the origin of these results see PubChem BioAssay (NCATS).
